# Bioassay records: PubChem, University of Kansas High Throughput Screening Laboratory
# mHTT-CaM PPI inh: disrupts binding of mutant huntingtin to calmodulin. P42858. AlphaScreen His-mHTT/GST-CaM binding, luminescence. inhibition, % at 15 µM. 190,000 tested, 3.6% active. AID 1671202;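 note: 0% = both proteins with DMSO and 100% = one protein alone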
# Pf apPOL inh: Pf-apPOL DNA polymerase inhibition. inhibition, % at 10 µM. Recombinant Pf-apPOL, molecular beacon fluorescence, 1.5 h. 210,000 tested, 0.25% active
# * marks the source's active call; other numbers are inactive results; · = no result shown. Shown is part of a subset that was picked to be rich in hits. Cut-off read from the data, not from the text of the source: active = inhibition above about 50%; inactive = the rest.
SMILES,mHTT-CaM PPI inh,Pf apPOL inh
CCOc1ccc(S(=O)(=O)N(CC(=O)N(CC)CC)c2ccccc2)cc1,3,-13
Cc1nc2cc(N3CC(C(=O)NCc4ccc(Cl)cc4)CC3=O)ccc2o1 (stereo not given),3,1
CCCCC[C@@H](C)N1C[C@@H](COCc2ccccc2)Oc2cc(N3CC[C@H](N(C)C)C3)ccc2S1(=O)=O,100*,-6
Cn1c(=O)c([N+](=O)[O-])c(NCc2ccccc2)c2ccccc21,-1,1
COc1ccccc1CN1CCc2nc(Nc3ccc(F)cc3F)ncc2C1,22,-3
O=C(CC1=CCCCC1)NC1CCc2[nH]c3ccc(Br)cc3c2C1 (stereo not given),100*,-6
Cc1noc(-c2cccc(C(F)(F)F)c2)c1C(=O)NCc1cccnc1,-4,-3
COc1cccc(NC(=O)N2CCCC2c2nc(-c3cccc(OC)c3)no2)c1 (stereo not given),7,-2
Cc1ccc(S(=O)(=O)NCc2nc3cccnc3n2C)cc1,-2,-1
COc1ccc(C(CCN2CCN(c3ccccc3)CC2)c2c(OC)cc(OC)c3c(-c4ccccc4)cc(=O)oc23)cc1 (stereo not given),30,-1
Cc1ccc(NC(=O)C2CC(=O)N(CCc3c[nH]c4ccc(Cl)cc34)C2)cc1 (stereo not given),62*,2
O=C(Cn1cnc([N+](=O)[O-])n1)Nc1ccc2c(c1)OCO2,4,1
CC(=O)N1CCN(Cc2cc(C(C)(C)C)cc(C(C)(C)C)c2O)CC1,27,-14
O=C1CCCC2=C1C(c1cccc(Cl)c1)C1C(=O)c3ccccc3C1=N2 (stereo not given),4,-10
COc1ccc(C(CC(=O)N2CCN(c3ccccc3)CC2)c2c(OC)cc(OC)c3ccc(=O)oc23)cc1 (stereo not given),56*,-5
Cc1ccc(=O)n(Cc2ccc(Cl)c(Cl)c2)n1,·,-10
COc1cc(Cl)c(C)cc1NC(=O)c1cccnc1,-5,97*
COCCCN1COc2ccc3c(C)c(-c4ccccc4)c(=O)oc3c2C1,12,-10
Cc1cccc(C)c1OCCCSC#N,-44,-3
Oc1ccc(Nc2nc(-c3cccnc3)cs2)cc1,58*,1
COc1ccc(OC)c(C2N(c3cc(C)on3)C(=O)C3CCCN32)c1 (stereo not given),0,-3
Clc1ccccc1C1CC(c2cccs2)Nc2ncnn21 (stereo not given),0,-20
Cc1nc(NC(=O)c2ccc(-n3ccnc3)nn2)sc1C,90*,7
CC(=O)Nc1ccc2cccc(O)c2n1,100*,-4
C[n+]1ccc(/C=C/c2ccc3c(c2)OCO3)c2ccccc21,8,-13
SMILES,mHTT-CaM PPI inh,Pf apPOL inh
CC(C)Cn1cc2c3c(cccc31)CN(C(=O)c1ccccn1)CC2,88*,-5
C[C@H](CCC(=O)OCc1cn(CC(=O)c2ccc(O)cc2)nn1)[C@H]1CC[C@H]2[C@@H]3CC[C@@H]4C[C@H](O)CC[C@]4(C)[C@H]3C[C@H](O)[C@]12C,26,1
O=c1c(-c2ccc3c(c2)OCCO3)coc2c(CN3CCCCCC3)c(O)ccc12,-3,-2
COc1ccc(C(=O)NC(c2ccc([N+](=O)[O-])cc2)c2cc(Cl)c3cccnc3c2O)cc1 (stereo not given),14,-12
N#CC1=C(N)Oc2c(C=Nc3ccccc3)ccc(O)c2C1c1ccccc1[N+](=O)[O-] (stereo not given),100*,-10
CC1CCN(C(=O)C(C2CCCC2)N2CCN(C(=O)c3ccc(F)cc3)CC2)CC1 (stereo not given),27,2
COc1ccc(NC(=O)CSCc2ccccc2Cl)cc1OC,9,-9
CSc1cccc2sc(N(CC3CCCO3)C(=O)c3ccc4c(c3)OCCO4)nc12 (stereo not given),2,-1
C[C@H](c1ccccc1)N1C[C@H](COCc2ccccc2)Oc2cc(N3CC[C@H](N(C)C)C3)ccc2S1(=O)=O,-11,-5
Cc1cc2[nH]c(C(=O)Nc3c(F)cccc3F)c(CN3CCOCC3)c2s1,54*,26
CN(C)c1ccc(NC(=O)CCC2CCCCC2)cc1,63*,-2
Cc1ccc(NC(=O)c2cnn3c2NC(c2ccco2)CC3C(F)(F)F)c(C)c1 (stereo not given),9,-4
O=C(O)c1cnc(=O)[nH]c1-c1cccnc1,·,1
O=C(O)c1ccc([N+](=O)[O-])c2c1NC(C1CC=CCC1)C1CC=CC21 (stereo not given),41,2
O=c1/c(=C/c2cccnc2)sc2n1CN(c1ccccc1)CN=2,0,-2
CC(=O)N1CCc2cc(N3CC(C(=O)Nc4ccc(F)c(F)c4)CC3=O)ccc21 (stereo not given),-4,-4
O=C(NCc1nc2ccccc2[nH]1)c1nc(-c2cnccn2)no1,-11,3
Cc1ccc(C2CC(C(F)(F)F)n3nc(C(=O)N4CCCC4)cc3N2)cc1 (stereo not given),32,-5
O=C(O)CCC(=O)Nc1ccccc1Br,-3,-10
CC1(C)Nc2ccccc2-c2c1ssc2=Nc1cccc(Cl)c1,69*,·
CCC(=O)Nc1nc2ccccc2n1C,-7,0
O=C(CC1SC(=Nc2ccccc2)N(Cc2ccccc2)C1=O)Nc1ccccc1[N+](=O)[O-] (stereo not given),3,-1
Cc1noc(CNC(=O)C2CCN(C(=O)CCc3c(C)noc3C)CC2)n1,-19,-1
Cc1ccc(OCC(=O)Nc2ccc(C(N)=O)cc2)c(C)c1,-1,3
O=C(Cc1ccc(Cl)cc1)Nc1nnc(C2CC(=O)N(c3ccc(F)cc3)C2)o1 (stereo not given),71*,-4
SMILES,mHTT-CaM PPI inh,Pf apPOL inh
O=c1[nH]c(/C=C/c2cc(Br)ccc2O)nc2ccccc12,-1,2
COc1ccccc1OCC(=O)NCc1ccccn1,15,-8
Clc1ccc(OC2=C(c3ccccc3)N3CCN=C3S2)cc1,60*,0
COc1ccc(C2CC(c3ccccc3O)=NC3(CCN(C(C)C)CC3)N2)cc1OC (stereo not given),38,-7
Cn1cc2c3c(cccc31)CN(C(=O)Nc1cc(Cl)ccc1Cl)CC2,-6,-3
N#C/C(=C\c1ccc(Br)o1)c1nc(-c2ccc(Cl)cc2)cs1,37,-6
CC1CCN(C(=O)C2CCN(c3c(C#N)cnc4ccc(F)cc34)CC2)CC1,-4,-2
CC1CCCN(C(=O)c2cc3c(n2C)CCN(Cc2ccccc2)C3)C1 (stereo not given),69*,-2
COc1ccc(CCNc2oc(COc3ccccc3C)nc2C#N)cc1,52*,-3
CCOc1ccccc1NC(=O)c1ccccc1Cl,-18,1
Cc1ccc(C(=O)N2CCCC(COc3cccc(C(=O)NC4CC4)c3)C2)cc1 (stereo not given),-3,-7
Cc1ccc(C)c(CNC(=O)c2nc(C)oc2C)c1,-7,1
Cc1ccc(NC(=O)Cc2nc(-c3ccccc3)n[nH]2)c(C)c1,1,-1
Cc1ccc(-c2nc(C(=O)Nc3ccc(F)cc3)cs2)n1C,58*,2
CC(=O)N(CN1C(=O)c2ccc([N+](=O)[O-])cc2C1=O)c1ccc(Oc2ccc(Cl)cc2)cc1,3,92*
COc1cc(Cl)c2[nH]cc(CCN=Cc3ccc(N(C)C)cc3)c2c1,11,-1
CC(C)N(Cc1ccccc1)C(=O)c1ccc([N+](=O)[O-])cc1Cl,4,-8
Cc1ccc(NC(=O)Cn2nc(N(C)C)c3ccccc3c2=O)cc1,-2,0
Cc1cc(C)cc(N=Cc2[nH]c3ccc(Br)c(Cl)c3c2O)c1,4,-3
